The full data set covers some 8,800 targets. This sample favours those with a hit. About 0.5% of all pairs of compound and target were hits. A number with no mark means an inactive call.

In the supplement of paper PMC10849652 one finds log2 fold change data, which are given here for 11 targets.

Assay in all cases: log2 fold change, soluble protein after heating vs DMSO (PISA); higher = thermal stabilisation; K562 lysate, 10 uM; active = over 0.2 and 3.5 SD of the protein, either way, in both replicates (recomputed)
Compound in assay [1]: CN1CC[C@H](c2c(O)cc(O)c3c(=O)cc(-c4ccccc4Cl)oc23)[C@H](O)C1 [alvocidib]
In short, it runs like this:
(§1)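 Values give the log-two fold change in thermal stability against solvent controls, from duplicates. Crude K562 extract at 1 mg/mL protein, made by dounce homogenisation in PBS pH 7.4 with 1 mM MgCl2, was treated with 10 μM compound for 30 min. After 3 min heating across 48°C-58°C, aliquots were pooled, adjusted to 0.5% NP-40 at 4°C and centrifuged at 21,000xg for 90 min. The supernatant was measured by TMTpro 16plex LC-MS/MS with channel sums equalised.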

Compound in assay [2]: CN1CCc2c(c3ccccc3n2Cc2ccc(C(=O)NO)cc2)C1 [Tubastatin A]
In short, it runs like this:
as §1

Compound in assay [3]: CNC(=O)C1=CC=CC=C1NC2=NC(=NC=C2Cl)NC3=C(C=C(C=C3)N4CCOCC4)OC
In short, it runs like this: as §1

Compound in assay [4]: CNC(=O)c1ccc(Nc2ncc(C(F)(F)F)c(NCc3nccnc3N(C)S(C)(=O)=O)n2)cc1 [defactinib]
In short, it runs like this: as §1

Compound in assay [5]: CNc1nc(-c2ccc3c(N)n[nH]c3c2)cc(N2C[C@@H](C(=O)NC3CCCCC3)CC[C@H]2C)n1
In short, it runs like this:
as §1

Compound in assay [6]: COC(=O)N[C@@H](C)CNc1nccc(-c2cn(C(C)C)nc2-c2cc(Cl)cc(NS(C)(=O)=O)c2F)n1 [encorafenib]
In short, it runs like this:
as §1

Compound in assay [7]: COC(=O)[C@H](CCSC)NC(=O)C1=C(C=C(C=C1)NC[C@H](CS)N)C2=CC=CC=C2
In short, it runs like this: as §1

Compound in assay [8]: COc1cc(Nc2ncc3c(n2)-c2ccc(Cl)cc2C(c2c(F)cccc2OC)=NC3)ccc1C(=O)O [alisertib]
In short, it runs like this:
as §1

Compound in assay [9]: COc1cc2nc(-c3cc(F)ccc3O)nc(N[C@@H]3CNC[C@H]3C(C)(C)O)c2cc1OC
In short, it runs like this: as §1

Compound in assay [10]: COc1cc2ncnc(Nc3ccc(F)c(Cl)c3)c2cc1OCCCN1CCOCC1 [gefitinib]
In short, it runs like this: as §1

Chain of UniProt Q9UHW9 (Q9UHW9 whole entry, looked up): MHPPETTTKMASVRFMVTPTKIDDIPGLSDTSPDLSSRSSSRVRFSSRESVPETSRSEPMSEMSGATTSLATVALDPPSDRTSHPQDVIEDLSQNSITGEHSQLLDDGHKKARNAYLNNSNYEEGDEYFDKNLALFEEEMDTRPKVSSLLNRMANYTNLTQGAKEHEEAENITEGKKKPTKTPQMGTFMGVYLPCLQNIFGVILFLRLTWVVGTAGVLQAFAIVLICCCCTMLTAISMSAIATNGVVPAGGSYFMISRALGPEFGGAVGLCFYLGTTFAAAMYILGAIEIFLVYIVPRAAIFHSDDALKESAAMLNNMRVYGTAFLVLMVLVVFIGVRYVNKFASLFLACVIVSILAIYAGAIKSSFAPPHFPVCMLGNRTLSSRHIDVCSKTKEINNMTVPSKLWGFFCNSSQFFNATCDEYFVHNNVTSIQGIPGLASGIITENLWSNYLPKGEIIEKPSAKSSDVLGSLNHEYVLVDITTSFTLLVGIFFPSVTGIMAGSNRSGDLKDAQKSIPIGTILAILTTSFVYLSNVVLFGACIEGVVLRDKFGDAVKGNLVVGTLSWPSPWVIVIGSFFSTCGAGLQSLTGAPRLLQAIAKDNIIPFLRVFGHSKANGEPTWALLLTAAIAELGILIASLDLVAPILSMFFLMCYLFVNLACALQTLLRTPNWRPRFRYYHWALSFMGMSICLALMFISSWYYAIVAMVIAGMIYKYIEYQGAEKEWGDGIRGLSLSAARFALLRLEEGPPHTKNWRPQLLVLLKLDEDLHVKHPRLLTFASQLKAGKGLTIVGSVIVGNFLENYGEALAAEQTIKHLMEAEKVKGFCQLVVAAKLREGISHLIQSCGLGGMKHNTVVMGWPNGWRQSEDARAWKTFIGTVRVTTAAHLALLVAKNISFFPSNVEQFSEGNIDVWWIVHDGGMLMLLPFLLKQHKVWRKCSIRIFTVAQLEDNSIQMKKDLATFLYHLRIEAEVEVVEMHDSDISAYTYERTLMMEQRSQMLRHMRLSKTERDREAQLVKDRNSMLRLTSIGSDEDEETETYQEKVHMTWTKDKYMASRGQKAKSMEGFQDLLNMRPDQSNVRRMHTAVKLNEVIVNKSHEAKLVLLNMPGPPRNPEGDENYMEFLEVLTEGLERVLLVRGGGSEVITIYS
Chain of UniProt O95926 (O95926 whole entry, looked up): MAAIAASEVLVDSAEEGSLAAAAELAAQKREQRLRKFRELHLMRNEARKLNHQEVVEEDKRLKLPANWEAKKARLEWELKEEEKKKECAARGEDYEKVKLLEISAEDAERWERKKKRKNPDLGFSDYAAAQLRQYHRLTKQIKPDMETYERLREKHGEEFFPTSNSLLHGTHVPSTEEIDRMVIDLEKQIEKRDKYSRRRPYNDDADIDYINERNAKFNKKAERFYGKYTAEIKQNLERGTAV
Chain of UniProt Q6NXT4 (Q6NXT4 whole entry, looked up): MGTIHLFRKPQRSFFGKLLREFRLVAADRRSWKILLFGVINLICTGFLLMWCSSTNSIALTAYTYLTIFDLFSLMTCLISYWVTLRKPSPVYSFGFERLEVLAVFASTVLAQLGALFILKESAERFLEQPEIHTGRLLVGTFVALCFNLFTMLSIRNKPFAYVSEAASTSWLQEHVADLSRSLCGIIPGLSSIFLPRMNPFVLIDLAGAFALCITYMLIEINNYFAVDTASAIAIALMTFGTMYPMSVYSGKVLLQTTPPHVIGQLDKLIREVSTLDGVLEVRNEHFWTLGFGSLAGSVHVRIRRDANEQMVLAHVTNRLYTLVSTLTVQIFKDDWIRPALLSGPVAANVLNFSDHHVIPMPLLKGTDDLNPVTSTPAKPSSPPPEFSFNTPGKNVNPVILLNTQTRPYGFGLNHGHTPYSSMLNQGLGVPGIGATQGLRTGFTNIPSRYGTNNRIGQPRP
Chain of UniProt Q8WU79 (Q8WU79 whole entry, looked up): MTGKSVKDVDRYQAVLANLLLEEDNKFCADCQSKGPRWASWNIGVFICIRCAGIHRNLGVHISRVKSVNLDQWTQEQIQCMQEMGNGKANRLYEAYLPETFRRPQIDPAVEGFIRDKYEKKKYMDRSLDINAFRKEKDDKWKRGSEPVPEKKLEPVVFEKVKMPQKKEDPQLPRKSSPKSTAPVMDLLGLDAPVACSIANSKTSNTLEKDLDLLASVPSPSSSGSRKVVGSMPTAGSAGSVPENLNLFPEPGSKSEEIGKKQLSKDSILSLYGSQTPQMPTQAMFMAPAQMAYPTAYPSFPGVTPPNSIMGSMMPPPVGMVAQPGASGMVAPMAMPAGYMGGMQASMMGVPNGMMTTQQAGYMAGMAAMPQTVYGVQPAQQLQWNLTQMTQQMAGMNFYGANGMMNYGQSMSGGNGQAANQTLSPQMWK
Chain of UniProt O14975 (O14975 whole entry, looked up): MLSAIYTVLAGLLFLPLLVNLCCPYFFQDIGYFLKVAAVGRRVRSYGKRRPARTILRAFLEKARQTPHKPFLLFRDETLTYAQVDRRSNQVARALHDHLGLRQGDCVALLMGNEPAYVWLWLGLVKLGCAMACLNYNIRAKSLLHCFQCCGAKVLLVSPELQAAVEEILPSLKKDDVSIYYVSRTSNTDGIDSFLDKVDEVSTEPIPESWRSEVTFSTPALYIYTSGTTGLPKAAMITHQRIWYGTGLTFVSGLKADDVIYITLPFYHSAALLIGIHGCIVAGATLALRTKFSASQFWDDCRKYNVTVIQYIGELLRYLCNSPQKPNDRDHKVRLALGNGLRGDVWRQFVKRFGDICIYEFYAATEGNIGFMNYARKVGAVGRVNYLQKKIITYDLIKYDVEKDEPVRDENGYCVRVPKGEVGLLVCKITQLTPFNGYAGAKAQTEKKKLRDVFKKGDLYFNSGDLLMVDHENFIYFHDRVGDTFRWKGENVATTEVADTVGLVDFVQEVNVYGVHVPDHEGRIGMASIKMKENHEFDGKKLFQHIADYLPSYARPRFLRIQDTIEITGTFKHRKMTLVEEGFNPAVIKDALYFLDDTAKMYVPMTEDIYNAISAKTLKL
Chain of UniProt O95391 (O95391 whole entry, looked up): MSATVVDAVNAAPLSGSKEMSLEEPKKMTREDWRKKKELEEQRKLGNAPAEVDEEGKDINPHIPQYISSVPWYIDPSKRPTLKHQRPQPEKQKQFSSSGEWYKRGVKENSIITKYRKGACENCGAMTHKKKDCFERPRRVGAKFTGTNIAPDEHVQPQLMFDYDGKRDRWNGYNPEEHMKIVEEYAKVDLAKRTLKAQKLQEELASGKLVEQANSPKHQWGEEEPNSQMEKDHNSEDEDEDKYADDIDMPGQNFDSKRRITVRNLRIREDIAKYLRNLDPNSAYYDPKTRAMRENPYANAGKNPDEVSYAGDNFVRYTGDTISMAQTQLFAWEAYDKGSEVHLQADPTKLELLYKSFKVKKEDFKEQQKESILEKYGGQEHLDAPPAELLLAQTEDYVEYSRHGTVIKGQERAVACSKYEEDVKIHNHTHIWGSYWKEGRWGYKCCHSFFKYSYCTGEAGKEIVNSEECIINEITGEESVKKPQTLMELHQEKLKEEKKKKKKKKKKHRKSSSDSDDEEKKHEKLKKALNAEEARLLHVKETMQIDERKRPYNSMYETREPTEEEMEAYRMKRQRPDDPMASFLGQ
Chain of UniProt Q9Y2D2 (Q9Y2D2 whole entry, looked up): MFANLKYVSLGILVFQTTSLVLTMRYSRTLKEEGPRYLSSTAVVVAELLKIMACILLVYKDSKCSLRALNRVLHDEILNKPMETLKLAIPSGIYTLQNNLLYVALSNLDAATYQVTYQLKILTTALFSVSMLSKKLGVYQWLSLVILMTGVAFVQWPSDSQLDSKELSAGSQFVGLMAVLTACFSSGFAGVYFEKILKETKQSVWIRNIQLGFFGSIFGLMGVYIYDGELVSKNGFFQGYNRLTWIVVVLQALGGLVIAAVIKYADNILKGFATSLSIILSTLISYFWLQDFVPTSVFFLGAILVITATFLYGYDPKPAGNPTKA
Chain of UniProt Q13242 (Q13242 whole entry, looked up): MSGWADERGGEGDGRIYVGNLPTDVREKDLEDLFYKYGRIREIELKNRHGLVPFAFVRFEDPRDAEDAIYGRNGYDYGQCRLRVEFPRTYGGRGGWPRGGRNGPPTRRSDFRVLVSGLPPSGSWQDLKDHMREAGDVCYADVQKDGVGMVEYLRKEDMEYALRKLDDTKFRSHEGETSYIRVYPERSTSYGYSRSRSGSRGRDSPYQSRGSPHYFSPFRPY
Chain of UniProt P62318 (P62318 whole entry, looked up): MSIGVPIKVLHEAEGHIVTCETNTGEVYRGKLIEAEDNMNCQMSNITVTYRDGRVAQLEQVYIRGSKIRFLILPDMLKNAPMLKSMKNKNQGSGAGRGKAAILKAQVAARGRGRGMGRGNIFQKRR
Chain of UniProt Q9H2D1 (Q9H2D1 whole entry, looked up): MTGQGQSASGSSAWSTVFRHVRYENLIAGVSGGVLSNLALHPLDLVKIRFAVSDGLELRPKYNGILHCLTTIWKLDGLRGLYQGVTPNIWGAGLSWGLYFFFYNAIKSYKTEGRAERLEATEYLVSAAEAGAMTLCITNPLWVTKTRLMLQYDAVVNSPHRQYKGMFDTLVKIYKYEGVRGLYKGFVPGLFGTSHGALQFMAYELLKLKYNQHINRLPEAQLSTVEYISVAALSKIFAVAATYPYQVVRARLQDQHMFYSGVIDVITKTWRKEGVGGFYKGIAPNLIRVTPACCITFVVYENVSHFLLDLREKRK
Chain of UniProt P10124 (P10124 whole entry, looked up): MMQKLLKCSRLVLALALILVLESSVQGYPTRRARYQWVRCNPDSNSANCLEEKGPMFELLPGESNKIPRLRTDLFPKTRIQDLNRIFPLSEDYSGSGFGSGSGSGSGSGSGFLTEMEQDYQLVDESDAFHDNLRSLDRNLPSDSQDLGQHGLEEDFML

On to SMAP2 (UniProt Q8WU79), for which the log2 fold change in assay [1] was 0.017; in assay [2], -0.002; in assay [3], -0.058; in [4], 0.024; in [5], -0.086; in assay [6], 0.047. Besides, the log2 fold change in assay [7] was -0.037; in [8] it was -0.004; in assay [9], 0.01; in assay [10], -0.03.

In the case of SLC35A3 isoform 2 (UniProt Q9Y2D2), the log2 fold change in [1] was -0.406; in [2], -0.079; in [3], 0.016; in assay [4], 0.069; in assay [6] it was 0.067; in assay [7] it was -0.019. Moreover, the log2 fold change is 0.069 in [8], -0.019 in assay [9] and 0.198 in assay [10].

On to SRSF9 (UniProt Q13242), for which the log2 fold change is -0.021 in assay [1]; -0.165 in [2]; 0.002 in assay [3]; -0.054 in assay [4]; -0.044 in [5]; 0 in assay [6]. Moreover, the log2 fold change in [7] is -0.084; in [8], -0.013; in [9] it was -0.017; in assay [10], -0.022.

On to SLC12A6 (UniProt Q9UHW9), for which the log2 fold change in assay [1] was -0.03; in assay [2], 0.03; in assay [3] it was 0.065; in assay [4] it was 0.006; in [5], -0.038; in assay [6], 0.034. The log2 fold change is -0.021 in assay [7], -0.006 in [8], 0.004 in assay [9] and 0.093 in assay [10].

Turning to SLC27A2 (UniProt O14975), the log2 fold change was 0.005 in assay [1]; -0.009 in assay [2]; 0.216 in assay [3]; -0.044 in assay [4]; 0.172 in [5]; 0.063 in assay [6]. Further, the log2 fold change in assay [7] was 0.019; in assay [8], 0.002; in assay [9], 0.017; in assay [10], -0.089.

Take SRGN (UniProt P10124): the log2 fold change in [1] was -0.509 (active); in [2], 0.027; in assay [3], 0.048; in assay [4], 0.175; in assay [5], 0.065; in assay [6], 0.014. Moreover, the log2 fold change in assay [7] is -0.055; in [9], 0.026.

As to SNRPD3 (UniProt P62318), the log2 fold change in assay [1] was -0.121; in [2], 0.014; in assay [3], -0.003; in assay [4], -0.046; in assay [5], -0.068; in [6], -0.014. Moreover, the log2 fold change in assay [7] was 0.027; in assay [8], 0.017; in [9] it was 0.022; in [10] it was 0.052.

For SLC25A32 (UniProt Q9H2D1), the log2 fold change was -0.05 in [1]; 0.037 in [2]; -0.01 in assay [3]; 0.03 in assay [4]; 0.052 in assay [5]; 0.04 in [6]. Besides, the log2 fold change in assay [7] was 0.01; in assay [8] it was 0.036; in assay [9] it was 0.001; in [10], -0.033.

SLC30A6 isoform 2 (UniProt Q6NXT4): the log2 fold change in assay [1] was 0.023; in [2], 0.126; in [3] it was 0.016; in assay [4], 0.011; in assay [6], 0.003; in [7], -0.322 (active). Further, the log2 fold change in assay [8] is 0.003; in [9] it was -0.18; in [10], -0.005.

Turning to SLU7 (UniProt O95391), the log2 fold change in assay [1] was -0.086; in assay [2] it was -0.042; in assay [3] it was -0.065; in assay [4], 0.016; in assay [5], -0.006; in assay [6] it was 0.071. For the same target, the results for the log2 fold change in assay [7], in assay [8] and in assay [10] were 0.021, 0.002 and 0.026, respectively.

Regarding SYF2 (UniProt O95926), the log2 fold change was 0.004 in assay [1]; 0.039 in assay [2]; 0.103 in assay [3]; -0.034 in assay [4]; 0.049 in assay [5]; 0.038 in assay [6]. The log2 fold change was 0.033 in assay [7], 0.018 in [8], 0.058 in assay [9] and 0.038 in assay [10].
